Compound activity (PubChem BioAssay)
This is a sample that favours compounds with a hit; in the whole collection about 2.6% have one here.
APOBEC3G inh: inhibitors of human APOBEC3G DNA deaminase. Q9HC16. recombinant A3G, ssDNA deamination FAM/TAMRA fluorescence. inhibition, % at 20 µM. 330,000 tested, 0.28% active. AID 493012;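 active means inhibition of at least 40% at 20 µM, with no more than 30% in the related APOBEC3A deaminase screen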
PABP FP inh: blocks human PABP binding to poly(A) RNA; P11940; fluorescence polarization; calls only at 35 µM; 290,000 tested, 1% active; AID 2014;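 further: calls also rest on retests at 20 µM and on dose response follow-up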
MLLE-PAM2 inh: blocks PAM2 peptide binding to the PABP1 MLLE domain | 360,000 tested, 0.36% active | inhibition, % at 20 µM | GST-MLLE / FITC-PAM2 fluorescence polarization; in the data active means inhibition above about 35%, passing the limit was not always enough
PHOSPHO1 inh: PHOSPHO1 (human) inhibition; Q8TCT1; recombinant PHOSPHO1, absorbance phosphatase assay; inhibition, % at 13.3 µM; 290,000 tested, 1.1% active; in the data active means inhibition above about 60%
Target sequence (Q8TCT1 whole entry, looked up): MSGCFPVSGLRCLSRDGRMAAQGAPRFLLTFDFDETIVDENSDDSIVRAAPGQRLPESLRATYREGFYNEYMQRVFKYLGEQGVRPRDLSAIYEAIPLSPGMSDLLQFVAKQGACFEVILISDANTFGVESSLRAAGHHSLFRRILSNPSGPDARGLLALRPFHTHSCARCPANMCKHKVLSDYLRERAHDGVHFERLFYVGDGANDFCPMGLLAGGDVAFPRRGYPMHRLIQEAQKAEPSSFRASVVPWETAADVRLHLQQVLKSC
eIF4H inh: inhibitors of RNA binding by human eIF4H | 290,000 tested, 0.94% active | eIF4H fluorescence polarization binding assay | inhibition, % at 35 µM;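 further: calls also rest on retests at 20 µM and on dose response follow-up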
APOBEC3A inh: blocks human APOBEC3A ssDNA deamination; P31941; recombinant A3A, FAM/TAMRA ssDNA deamination fluorescence; inhibition, % at 20 µM; 330,000 tested, 0.41% active; AID 493011;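 active means at least 40% inhibition at 20 µM here, with at most 30% in a related deaminase screen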
Target sequence (P31941 whole entry, looked up): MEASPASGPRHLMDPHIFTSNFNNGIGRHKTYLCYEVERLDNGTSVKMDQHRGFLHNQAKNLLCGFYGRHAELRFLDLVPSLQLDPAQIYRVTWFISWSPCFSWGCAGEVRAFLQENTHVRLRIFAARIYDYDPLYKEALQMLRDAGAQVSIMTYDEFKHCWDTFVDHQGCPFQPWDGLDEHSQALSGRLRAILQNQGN
A3A conf: confirmation of human APOBEC3A DNA deaminase inhibitors; shares compounds with APOBEC3A inh; recombinant A3A, ssDNA deaminase UDG fluorescence assay; inhibition, % at 20 µM; 1,400 tested, 63% active; AID 493151;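 active means inhibition reaching a set limit, 80% of the first screen's cutoff, at 20 µM in any replicate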
UDG A3A counter: UDG inhibition in APOBEC3A counter-screen; shares compounds with APOBEC3A inh; UDG counterscreen, FAM/TAMRA uracil oligo fluorescence; 1,000 tested, under 10 active; inhibition, % at 20 µM
Numbers stand for hits; 0 = inactive; ? = inconclusive; - = no result shown; + = active, no number. Unless noted, how the calls were made is not given here.

SMILES | APOBEC3G inh | PABP FP inh | MLLE-PAM2 inh | PHOSPHO1 inh | eIF4H inh | APOBEC3A inh | A3A conf | UDG A3A counter
COc1ccc(NC(=O)CCOc2cc(C)ccc2C)cc1S(=O)(=O)N1CCCCC1 | 0 | - | 0 | - | - | 0 | - | -
COc1ccccc1C(=O)NC(=S)N1CCc2ccccc21 | 0 | 0 | 0 | 0 | 0 | 0 | - | -
CN(C)S(=O)(=O)c1ccc2c(c1)nc(CCC(=O)NCC(=O)Nc1ccc(F)c(F)c1F)n2C | - | - | 0 | - | - | - | - | -
N#CCCN1CCN(C(=S)c2ccc(-c3cccc(Cl)c3)o2)CC1 | 0 | 0 | 0 | 0 | 0 | 0 | - | -
CSc1ccc(S(=O)(=O)N2CCC(C(=O)NCC3CCCO3)CC2)cc1 (stereo not given) | 0 | 0 | 0 | 0 | 0 | 62.7 | 55.9 | 0
O=C(CCNS(=O)(=O)c1ccc2nsnc2c1)N1CCN(c2ccncc2)CC1 | 0 | - | 0 | - | - | 64.4 | 0 | 0
COc1ccc(-n2c(COc3ccc(Cl)cc3)nnc2SCc2ccc(C#N)cc2)cc1 | 0 | 0 | 0 | 0 | 0 | 0 | - | -
CS(=O)(=O)c1nc(-c2ccc(Br)cc2)n[nH]1 | 0 | 0 | 0 | 0 | 0 | 41.5 | 0 | 0
CC(=O)Nc1ccc(C(=O)NC2CCSc3ccccc32)cc1 (stereo not given) | 0 | 0 | 0 | 0 | 0 | 44.5 | 0 | -
Cc1ccc[n+](CC(=O)Nc2cc(C(F)(F)F)ccc2N2CCOCC2)c1 | 0 | 0 | 0 | 0 | 0 | 48.1 | 65.3 | 0
O=C(CC1(O)C(=O)Nc2cc(Cl)cc(Cl)c21)c1ccccc1O (stereo not given) | 0 | 0 | 0 | 0 | 0 | 64.8 | 0 | 0
COc1ccc(NC(C)=[N+](C)CCNS(=O)(=O)c2ccc(Cl)cc2)cc1Cl | 0 | - | 0 | 0 | - | 61.7 | 68.6 | 0
Cc1ccc(NC(=O)COCC(=O)Nc2ccc(C)cc2)cc1 | 0 | 0 | 0 | 0 | 0 | 0 | - | -
CSC1=NC2C(N1)N(C)C(=O)N2C (stereo not given) | 0 | 0 | 0 | 78.3 | 0 | 57.6 | 0 | -
O=C1C2C3C=CC(C3)C2C(=O)N1c1ccncc1 (stereo not given) | 0 | 0 | 0 | 0 | 0 | 82.7 | 0 | 0
COc1ccc(OCc2cc(C(=O)O)c(C)o2)cc1 | 0 | + | - | 0 | ? | 53.0 | 34.4 | -
O=C(Cc1ccc([N+](=O)[O-])cc1)c1ccccc1 | - | - | 0 | - | - | - | - | -
O=C(/C=C/c1ccccc1)OCCCCN=C1NS(=O)(=O)c2ccccc21 | 0 | 0 | 0 | 0 | 0 | 83.1 | 0 | -
O=C(CN1CCN(Cc2ccccc2F)CC1)Nc1ccccc1Cl | 0 | 0 | 0 | 0 | 0 | 0 | - | -
Cc1cccc(NC(=O)CSCC(=O)Nc2cc(Cl)ccc2N2CCN(C)CC2)c1 | 0 | 0 | 0 | 0 | 0 | 50.9 | 0 | -
CCC(C)Nc1ccc(NC(C)CC)cc1 (stereo not given) | 0 | - | 0 | - | - | 0 | - | -
CC(=O)c1ccc(S(=O)(=O)Nc2cccc(-n3cnnn3)c2)cc1 | 0 | + | 0 | 0 | 98.0 | 43.5 | 0 | -
O=C1OC(c2ccc(Cl)cc2)=C/C1=C/c1cccnc1 | 0 | 0 | 0 | 0 | 0 | 61.6 | 37.3 | 0
Cc1ccc(NC(=O)CN(C)CC(=O)Nc2ccc(F)c(Cl)c2)cc1 | 0 | 0 | 0 | 0 | 0 | 61.0 | 0 | -
COc1ccc(NC(=O)/C(C#N)=C\c2ccc(Br)o2)cc1 | 0 | + | 0 | 0 | 80.1 | 70.8 | 42.0 | 0
SMILES | APOBEC3G inh | PABP FP inh | MLLE-PAM2 inh | PHOSPHO1 inh | eIF4H inh | APOBEC3A inh | A3A conf | UDG A3A counter
CCOC(=O)N1CCN(c2ccc(C(=O)c3cccc(F)c3)cc2)CC1 | 0 | 0 | 0 | 0 | 0 | 44.9 | 0 | 0
CCS(=O)(=O)CCn1c([N+](=O)[O-])cnc1C | 0 | 0 | 0 | 0 | 0 | 0 | - | -
O=C(CN1C(=O)/C(=C/c2ccc(F)cc2)SC1=S)NC1CCS(=O)(=O)C1 (stereo not given) | 0 | 0 | 0 | 0 | 0 | 0 | - | -
O=C(CSc1nc2ccccc2c(=O)n1-c1ccccc1)NCC1CCCO1 (stereo not given) | 0 | - | 0 | 0 | - | 49.5 | 70.9 | 0
COc1ccccc1N/C(=N/S(=O)(=O)c1ccc(Cl)cc1)c1ccccc1 | 0 | 0 | 0 | 0 | 0 | 0 | - | -
COC(=O)c1ccccc1NC(=O)c1cc[n+](C)cc1 | 0 | - | 0 | - | - | 76.9 | 56.5 | 0
CCCCC1CCC(C(=O)OC(C)C(=O)Nc2ccc(NC(C)=O)cc2)CC1 (stereo not given) | 0 | 0 | 0 | 0 | 0 | 49.0 | 0 | -
COC(=O)c1ccc(NC(=O)Cn2nc(C)c3ccccc3c2=O)cc1 | 0 | 0 | 0 | 0 | 0 | 0 | - | -
NS(=O)(=O)c1ccc2nc(NC(=O)Nc3ccc(F)cc3)sc2c1 | 0 | 0 | 0 | 0 | 0 | 0 | - | -
COCCn1c(=N)c(S(=O)(=O)c2ccc(F)cc2)cc2c(=O)n3ccccc3nc21 | 0 | 0 | 0 | 0 | 0 | 0 | - | -
CCn1c2ccccc2c(=O)c2ccccc21 | 0 | 0 | 0 | 0 | 0 | 64.4 | 0 | -
COc1ccccc1Oc1ccc(S(=O)(=O)N2CCCCC2)cc1NC(=O)CCNC(C)=O | 0 | 0 | 0 | 0 | 0 | 58.3 | 0 | -
O=C(CSc1nnnn1Cc1ccccc1)N1CCN(c2ccccc2)CC1 | 0 | 0 | 0 | 0 | 0 | 47.2 | 0 | -
COc1ccc(CC(=O)NNC(=O)c2ccccn2)cc1 | 0 | 0 | 0 | 0 | 0 | 45.7 | 0 | -
CCC(=O)Nc1nc(C)c(-c2csc(Nc3cccc(C(=O)O)c3)n2)s1 | 0 | 0 | 0 | 0 | 0 | 0 | - | -
OC(c1ccc(F)c(F)c1)c1ncc(-c2cccc(F)c2)[nH]1 (stereo not given) | - | - | 0 | - | - | - | - | -
COc1ccc(NC(=O)N(C)[C@H]2C[C@H]3c4[nH]c5ccccc5c4CCN3C(=O)[C@H]2CO)cc1 | - | - | 0 | - | - | - | - | -
O=C(COC(=O)c1ccc(F)c(S(=O)(=O)N2CCOCC2)c1)Nc1ccc2[nH]c(=O)[nH]c2c1 | 0 | - | 0 | - | - | 42.4 | 41.5 | 0
CCCCn1c(N)c(N(CCOC)C(=O)c2cc(-c3ccc(OC)c(OC)c3)nc3ccccc23)c(=O)[nH]c1=O | 0 | - | 0 | - | - | 51.9 | 39.9 | 0
CN(C)CCNc1nc(Oc2cccc(F)c2)c2sccc2n1 | - | - | 0 | - | - | - | - | -
CC1=C(C(=O)O)N2C(=O)C(NC(=O)c3ccccc3Cl)C2SC1 (stereo not given) | 0 | 0 | 0 | 0 | 0 | 0 | - | -
CCC(C)c1ccc(S(=O)(=O)N2CCN(C(=O)CN3C(=O)NC(C)(C4CC4)C3=O)CC2)cc1 (stereo not given) | - | - | 0 | - | - | - | - | -
CCC(C)Nc1nc(-c2c[nH]c3ccccc23)cs1 (stereo not given) | 0 | 0 | 0 | 0 | 0 | 0 | - | -
